Compound activity as filed in PubChem.
Mtb hypoxia rep – PubChem AID 1159583 | fluorescence inhibition, % (concentration not given with the values) | M. tuberculosis hypoxia-regulated fluorescent reporter, fluorescence | 0.1% of 300,000 active; in the data active means fluorescence inhibition mostly above about 23%, no sharp cut-off; inactive means mostly below about 17%
Rv3671c protease – Rv3671c serine protease inhibitors, primary screen, biochemical, fluorescence polarization, M. tuberculosis H37Rv; P9WHR9; inhibition, % at 5.96 µM; 0.048% of 320,000 active; AID 2606, 2010; in the data active means inhibition above about 38%;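 further: extracellular domain of Rv3671c used as enzyme; 0% = enzyme with DMSO and 100% = no enzyme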
RecA intein inh – Mtb RecA intein splicing inhibitors, primary screen, biochemical, fluorescence, HTS. Protein RecA (Mycobacterium tuberculosis (strain ATCC 25618 / H37Rv)), P9WHJ3. AID 2221, 2009. cell-free RecA intein splicing. inhibition, % (concentration not given with the values). 0.75% of 290,000 active; in the data active means inhibition above about 30%; inconclusive means no clear call, values can overlap the other calls;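 further: 0% = vehicle wells and 100% = reference inhibitor control wells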
FadD28 binding – inhibitors of FadD28 bisubstrate probe binding, primary screen, biochemical, fluorescence polarization, single point; Mycobacterium tuberculosis FadD28 fatty-acid-AMP ligase; inhibition, % at 12.5 µM; 0.22% of 360,000 active; in the data active means inhibition above about 8.5%, passing the limit was not always enough; inconclusive means no clear call, values can overlap the other calls
Mtb UGM inh – M. tuberculosis UGM enzyme inhibitors, primary screen, biochemical, fluorescence polarization, single point. UDP-galactopyranose mutase (Mycobacterium tuberculosis (strain ATCC 25618 / H37Rv)), …. purified UGM, fluorescence polarization probe displacement. inhibition, % at 10 µM. 0.06% of 320,000 active; in the data active means inhibition above about 10%, passing the limit was not always enough; inconclusive means no clear call, values can overlap the other calls
Target sequence (P9WIQ1 whole entry, looked up): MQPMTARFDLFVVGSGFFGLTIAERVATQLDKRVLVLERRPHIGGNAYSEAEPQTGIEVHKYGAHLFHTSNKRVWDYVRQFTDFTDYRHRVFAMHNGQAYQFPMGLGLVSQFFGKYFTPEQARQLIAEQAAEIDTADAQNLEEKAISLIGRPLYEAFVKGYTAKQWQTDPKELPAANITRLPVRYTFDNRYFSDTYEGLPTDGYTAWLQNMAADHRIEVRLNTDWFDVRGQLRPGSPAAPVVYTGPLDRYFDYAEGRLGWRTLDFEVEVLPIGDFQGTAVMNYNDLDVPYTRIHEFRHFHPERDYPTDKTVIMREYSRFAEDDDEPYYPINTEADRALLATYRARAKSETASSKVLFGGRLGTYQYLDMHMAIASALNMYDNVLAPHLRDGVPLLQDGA
GFP chromo cs – counter-screen: blocks GFP chromophore formation, dose response, counter-screen, biochemical, fluorescence, homogeneous. shares compounds with RecA intein inh. cell-free GFP chromophore formation. EC50, µM. 83% of 2,100 active. AID 434968, 2010; call rule not given here
* hit, by the source's call; ? = inconclusive; / = no result given. Compounds with a hit are over-represented: about 0.92% of the library has one in this group of screens.

SMILES	Mtb hypoxia rep	Rv3671c protease	RecA intein inh	FadD28 binding	Mtb UGM inh	GFP chromo cs
COc1ccc(Nc2nc(N3CCN(S(C)(=O)=O)CC3)nc3ccccc23)c(OC)c1	/	1	/	-2	5	/
COC(=O)CN1C(c2ccc(Cl)cc2)=Nc2ccc(Cl)cc2C1c1ccccc1 (stereo not given)	2	-14	32*	-14	-1	>38
COc1ccc(OC)c(NC(=O)Nc2c(O)ccc3ccccc23)c1	6	-5	-1	-3	2	/
O=C(CNC(=O)c1ccc2c(c1)OCCO2)NN=Cc1ccco1	7	/	/	/	/	/
O=C(CCl)N(c1ccc(Cl)cc1)c1c[nH]c2ccccc12	36*	4	40*	-3	0	2.2*
COc1ccc(NC(=O)/C(Cl)=C(/Cl)S(=O)(=O)Cc2ccc(C)cc2)cn1	/	/	89*	-5	/	6.7*
CCOc1cc(C(c2c(C)[nH][nH]c2=O)c2c(C)[nH][nH]c2=O)ccc1OC(=O)c1cccc([N+](=O)[O-])c1	7	-13	92*	-3	1	0.44*
COc1cccc(N(C(=O)CCl)C(C(=O)NCCc2ccccc2)c2cccs2)c1 (stereo not given)	11	7	73*	-8	-1	3.3*
Cc1nc2ccccc2c(=O)n1-c1ccc(C(=O)O)cc1	4	-1	1	-2	-2	/
Cn1c(=O)c([N+](=O)[O-])c(-n2cnc3ccccc32)c2ccccc21	2	0	63*	-3	0	22*
CCN(c1ccccc1)c1cc2ccccc2c(=O)[nH]1	/	-39	65*	1	-3	31*
COC(=O)[C@@]1(Cc2ccccc2)[C@@H]2C(=CC(=O)[C@H]2CC(=O)C(=O)N(C)C)CN1C(=O)c1ccccc1	/	3	70*	0	2	16*
C#CCOCCOCCOCCNc1nc(N2CCN(C(=O)Cn3cc(CCCCN)nn3)CC2)nc(N2CCN(C(=O)C(CCCCN)n3cc(CCC(=O)O)nn3)CC2)n1 (stereo not given)	17	/	/	/	/	/
Cc1cccc(NC(=O)CN2C(=O)N/C(=C/c3cc(C)n(C)c3C)C2=O)c1	4	/	/	0	/	/
NC(=NO)c1ccc(N2CCN(c3ncccc3C(F)(F)F)CC2)nc1	14	/	/	/	/	/
COC(=O)c1ccccc1-c1ccc(C(c2c(C)[nH][nH]c2=O)c2c(C)[nH][nH]c2=O)o1	10	-204	95*	-3	4	0.45*
CC(C)(C)C1COC(=O)C(Cc2ccc(F)cc2)CCC=CCC(CC(=O)NC(CO)Cc2ccccc2)C(=O)N1 (stereo not given)	9	/	/	/	/	/
NC(=O)CCC1NC(=O)C(CO)NC(=O)c2cc([N+](=O)[O-])cc(I)c2NCCCC(C(N)=O)NC(=O)C(Cc2ccc(O)cc2)NC1=O (stereo not given)	4	/	/	/	/	/
COc1cc(C=NNC(=O)CNc2n[nH]c(=O)[nH]c2=O)ccc1O	15	/	/	/	/	/
COc1cc(C(=O)CSc2nnc(-c3ccc(O)cc3)n2CC2CCCO2)ccc1NC(C)=O (stereo not given)	3	-6	36*	-1	2	>38
CN1CCN2c3ccc(N)cc3CC3(C(=O)NC(=O)NC3=O)C2C1 (stereo not given)	7	/	55*	-1	/	>38
Cc1cc(-c2[nH]nc3c2C(c2ccc(Cl)cc2)C(C#N)=C(N)O3)c(C)s1 (stereo not given)	/	0	77*	-4	0	23*
Nc1nc(-c2ccco2)nn1C(=O)c1ccc(Cl)cc1	17	1	34*	-1	1	>38
CN1CCN(S(=O)(=O)c2ccc(Sc3nnnn3-c3ccccc3)c([N+](=O)[O-])c2)CC1	17	-7	15	-5	2	/
C=C(C)C(=O)N1CC2(CC(c3cccc(NC(=O)CC)c3)=NO2)CC1C(N)=O (stereo not given)	16	/	/	/	/	/
SMILES	Mtb hypoxia rep	Rv3671c protease	RecA intein inh	FadD28 binding	Mtb UGM inh	GFP chromo cs
Cc1c([N+](=O)[O-])cnc(Sc2ccccc2)c1[N+](=O)[O-]	6	10	85*	-4	0	0.18*
O=C1C2C(c3ccc(F)cc3)N3C(=O)N(c4cccc(Cl)c4)C(=O)[C@@]3(Cc3ccc(Cl)cc3)C2C(=O)N1C1CCCCC1 (stereo not given in full)	2	/	/	/	/	/
Cc1cccc(OCC(=O)NN=Cc2cn[nH]c2-c2ccc(Cl)c(Cl)c2)c1	-5	/	/	/	/	/
O=C(NN=Cc1ccc2c(c1)OCO2)c1cccs1	-2	/	/	/	/	/
O=C(NCC1(c2ccccc2)CCCC1)C1(c2ccccc2)CCCC1	11	-4	30*	-3	-2	>38
[O-][n+]1c2c(nc3c1-c1ccccc1C3O)CCCC2 (stereo not given)	/	-9	41*	/	2	33*
Cc1nnc(SCC(=O)N(C)CC(=O)Nc2ccccc2Cl)s1	-1	-4	0	-3	4	/
CC(N)=C(C#N)C(=O)CN1CCCCC1	-2	/	/	/	/	/
O=[N+]([O-])c1ccccc1C=Nn1c(-c2cccnc2)n[nH]c1=S	2	/	/	/	/	/
CCC(=O)N1N=C(c2c(O)n(C)c(=O)n(C)c2=O)CC1c1ccccc1 (stereo not given)	/	-7	12	-1	-2	/
O=C(NC(=S)NNC(=O)c1ccccc1O)c1ccco1	9	25	36*	1	3	>38
Cc1cccc(-n2c(O)c(C=NC3CCS(=O)(=O)C3)c3ccccc3c2=O)c1 (stereo not given)	/	16	-1	-2	0	/
CCOc1cc(C(=O)NN=C/C(Br)=C/c2ccccc2)cc(OCC)c1OCC	2	/	/	/	/	/
O=C(Nc1ccc([N+](=O)[O-])cc1Cl)c1cc(Cl)ccc1O	/	-3	/	3	-3	/
O=C(Nc1ccc(N2CCOCC2)cc1)Nc1ccc2nsnc2c1	0	5	54*	1	-1	>38
COc1cc(-c2cc(C(=O)Nc3c(Cl)cc(Cl)cc3Cl)c3ccccc3n2)cc(OC)c1OC	0	-13	-9	-3	3	/
Cn1cnc([N+](=O)[O-])c1Sc1ccc(Br)cc1	6	-8	25	0	1	/
CC1=NN(Cc2ccccc2)C(=O)C1C(c1ccccc1)C(C#N)C#N (stereo not given)	13	2	88*	0	2	8.7*
CC(=O)N1CC2(c3ccccc3)CN(C(C)=O)CC(c3ccccc3)(C1)C2=O	5	12	62*	0	1	>38
Cc1c(Cl)cccc1NC(=O)CSc1nnnn1C	0	0	/	-4	-1	/
O=C(Nc1ccc2c(c1)OCO2)OC1CC2CCC(=O)N3CCC(C1)C23 (stereo not given)	0	/	/	/	/	/
N#Cc1cc([N+](=O)[O-])c(-n2nnc3ccccc32)c([N+](=O)[O-])c1	8	-8	94*	0	0	>38
COc1cc(C=NNC(=O)Cc2csc(N3CCOCC3)n2)cc(OC)c1O	2	/	/	/	/	/
Nc1cc(OCC(F)(F)F)cc([N+](=O)[O-])c1	-1	-7	-3	0	0	/
